Rpn11 inh: inhibitors of human proteasome Rpn11; O00487; human 26S proteasome, Ub4-pepOG fluorescence polarization; 20S core pre-blocked with epoxomicin; inhibition, % at 20 µM; hit rate 0.59% among 360,000; AID 588493;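 active means inhibition at 20 µM, scaled to each plate's controls, above about 33%, limit read from the data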
Target sequence (O00487 whole entry, looked up): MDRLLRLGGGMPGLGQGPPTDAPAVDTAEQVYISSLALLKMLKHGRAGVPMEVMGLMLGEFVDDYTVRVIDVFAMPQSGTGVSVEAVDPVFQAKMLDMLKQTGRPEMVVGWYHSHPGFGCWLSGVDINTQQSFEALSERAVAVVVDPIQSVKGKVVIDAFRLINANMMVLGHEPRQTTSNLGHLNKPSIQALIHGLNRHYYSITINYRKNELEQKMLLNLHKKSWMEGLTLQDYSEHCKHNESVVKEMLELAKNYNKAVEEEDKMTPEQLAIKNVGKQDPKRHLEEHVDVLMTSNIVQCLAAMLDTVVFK
Calb FLC: affects C. albicans growth with fluconazole; C. albicans CaCi-2 (fluconazole-resistant clinical isolate) + fluconazole, Alamar Blue growth, 48 h; AID 1979; hit rate 0.57% among 300,000; growth inhibition, % (concentration not given with the values);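 active means growth inhibition above about 58% in most replicates, limit read from the data, passing the limit was not always enough; inconclusive means exactly half the replicates above a set limit; inactive means most replicates below a set limit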;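 further: all wells also contain fluconazole at 8 µg/ml as a sub-toxic cotreatment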
IDE act: boosts human insulin-degrading enzyme activity in HEK cells. hit rate 0.073% among 340,000. FAbeta-B cleavage, fluorescence polarization; 0% vehicle, 100% cell-free pure enzyme wells. activation, % at 5.96 µM;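 active means activation above the mean of all tested compounds plus 3 SD, set per screening campaign, cut at about 17% in these data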
Rin1-Abl PPI inh: inhibitors of human Rin1-Abl protein interaction | P00519+Q13671 | inhibition, % at 7.35 µM | TR-FRET Rin1/Abl binding, biochemical | hit rate 0.4% among 360,000; in the data active means inhibition above about 5%, passing the limit was not always enough
TPT1 inhibitor: C. albicans TPT1 enzyme inhibition | recombinant caTPT1, FP RNA substrate dephosphorylation | inhibition, % at 5 µM | hit rate 0.81% among 300,000 | AID 1962;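 active means inhibition above the mean of all tested compounds plus 3 SD, set per screening campaign, cut at about 24% in these data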
IDE inh: inhibits human insulin-degrading enzyme in HEK cells; FAbetaB cleavage, fluorescence polarization; inhibition, % at 5.59 µM; AID 434962; hit rate 0.41% among 320,000; P14735;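 active means percent inhibition above the average of all tested compounds plus 3 SD, set per screening campaign, cut at about 16% in these data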;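 further: IDE supplied by intact live HEK cells; FP after avidin binding of uncleaved biotin substrate so inhibition keeps polarization high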
Of the large screens only hits and unclear results are named; the others gave an inactive call; ! = not active in a repeat. Compounds with a hit are over-represented: about 2.3% of the library has one in this group of screens.

Nc1ccc(S(=O)(=O)c2cccc(N)c2)cc1	none
CCn1c(C)nc2cc(C(=O)NNC(=S)Nc3ccc(Cl)cc3Cl)ccc21	Calb FLC 95.3
COc1ccc(OC2C(=O)N(Cc3ccc4c(c3)OCO4)C2c2sccc2C)cc1 (configuration not stated)	Calb FLC 93
CCCCCCCCCCCCCCCC[n+]1cccc(C(=O)N(CC)CC)c1	Rpn11 inh 66!
O=C1C(=O)c2ccccc2C(O)=C1c1ccccc1F	none
O=C(COc1ccc(Cl)cc1)NC1CCSC1=O (configuration not stated)	Calb FLC 101.9
COCCCN1C(=O)C(CC(=O)NCCc2ccccn2)CC(C(=O)N2CCOCC2)=C1C (configuration not stated)	none (no result: Calb FLC, IDE act, TPT1 inhibitor, IDE inh)
CCOC(=O)CSc1ccc(C(=O)N2CCN(C)CC2)cc1[N+](=O)[O-]	Calb FLC 102
Cc1nnc(NC(=O)CSc2ncnc3c2cnn3-c2ccccc2C)s1	Calb FLC 84.6
O=C(NNc1ccc(Cl)cc1)c1cccs1	Calb FLC 82
Cc1cc(C)c(OCC(=O)OC(C)C(=O)NCc2ccccc2)c(C)c1 (configuration not stated)	none (no result: Calb FLC, TPT1 inhibitor, IDE inh)
O=C(/C=C/c1ccccc1Cl)OCC(=O)N1CCc2ccccc21	none (no result: Calb FLC, IDE act, TPT1 inhibitor, IDE inh)
CCOC(=O)c1c(NC(=S)NCC2CCCO2)sc(C)c1C (configuration not stated)	Calb FLC 85
Cc1ccc(O)c(-c2cc3ccccc3[nH]2)c1	Calb FLC 83
c1ccc(N/N=C(\Cc2ncc[nH]2)c2ccccc2)cc1	Calb FLC 114
COc1ccccc1N1CCN(CCN2C(=O)CC(=C3c4ccccc4-c4ccccc43)C2=O)CC1	none (no result: Rpn11 inh, IDE act, Rin1-Abl PPI inh)
CNCCCOc1ccc2c(c1)CCC2	none
Cc1ccccc1-n1ncc2c(SCC(=O)NC3CCCC3)ncnc21	none
Cc1ccc(S(=O)(=O)N(C)CCCC(=O)N2CCCCC2)cc1	none
CN1CCN(C(=O)c2cnn(-c3ccccc3)c2NC(=O)c2ccccc2)CC1	Calb FLC 93.7
Brc1ccc(C=Nc2ccc(Nc3ccccc3)cc2)s1	Rin1-Abl PPI inh 7.2
Cc1ccc(S(=O)(=O)CC(=O)Nc2ncc([N+](=O)[O-])s2)cc1	none
Cc1nc2ccc(NC(=O)COc3ccccc3)cc2s1	Calb FLC 108 (no result: TPT1 inhibitor, IDE inh)
c1ccc(COc2ccccc2CNC2CCCC2)cc1	none
COc1ccc(/C=C2\SC(=S)N(c3cccnc3)C2=O)cc1	none
CC(=O)Oc1cc2cccc(OC(C)=O)c(=O)c2c(OC(C)=O)c1OC(C)=O	Rin1-Abl PPI inh 23
COc1ccc(S(=O)(=O)N(C)c2ccc(C(=O)NCCC(C)C)cc2)cc1	none
CCN(CC)C(=O)/C(=C/c1ccc2c(c1)OCO2)NC(=O)c1ccc(Br)cc1	Calb FLC 91
CN(C(=O)CN1CCN(c2cc(-c3ccc(-c4ccccc4)cc3)ncn2)CC1)c1ccccc1	none (no result: Calb FLC, IDE act, TPT1 inhibitor, IDE inh)
CC(CCc1ccccc1)NC(=O)CN1CCN(c2ccc(O)cc2)CC1 (configuration not stated)	Calb FLC 95
Cc1cc(NS(=O)(=O)c2ccc(NC(=S)NC(=O)/C=C/c3ccccc3)cc2)no1	none
Cc1ccc(SCC(=O)Nc2cc([N+](=O)[O-])ccc2O)cc1	Calb FLC 87
C[C@H]1CN([C@@H](C)CO)S(=O)(=O)c2ccc(-c3ccccc3)cc2O[C@H]1CN(C)C(=O)C1CCC1	none (no result: Calb FLC, IDE act, TPT1 inhibitor, IDE inh)
Cc1ccc(Cn2nc(C)c(C(=O)N3CCN(S(=O)(=O)/C=C/c4ccccc4)CC3)c2C)cc1	IDE act 32.8 (no result: Calb FLC, TPT1 inhibitor)
CCOCCCNC(=O)c1ccc(N(C)S(=O)(=O)c2ccc(OC)cc2)cc1	Calb FLC 106
CCN1/C(=C/c2cccc[n+]2C)Sc2ccc(OC)cc21	Calb FLC 99
O=C(c1ccc(Cn2c(=O)[nH]c3ccsc3c2=O)cc1)N1CCN(c2ccccc2)CC1	none
Nc1ncnc2c1ncn2[C@@H]1O[C@H](CNCC(O)CO)[C@@H](O)[C@H]1O (some centres not stated)	none (no result: Calb FLC, TPT1 inhibitor, IDE inh)
N#C/C(=C/c1ccc(N2CCCCC2)o1)C(=O)Nc1ccc2ccccc2c1	Calb FLC inconclusive (not shown: Rpn11 inh, TPT1 inhibitor, IDE inh)
COc1cc(C(=O)N/N=C(\Cc2ncc[nH]2)c2ccccc2)cc(OC)c1OC	none
CCCCCO	none (no result: Calb FLC, TPT1 inhibitor)
FC(F)(F)c1cc(CCN2CCNC[C@@H]2CC2CCCCC2)cc(C(F)(F)F)c1	IDE act 22.9 (no result: Calb FLC, TPT1 inhibitor)
COc1ccc(OC)c(-c2c3cc(O)c(=O)cc-3oc3cc(O)c(O)cc23)c1	Rin1-Abl PPI inh 55, IDE inh 39 (no result: Calb FLC)
CCC(=O)N1CCN(c2ccc(Cl)cc2NC(=O)c2ccc3c(c2)OCCO3)CC1	Calb FLC 90
COc1cccc(OCc2cc(C(=O)N(C)C3CCCCC3)no2)c1	none (no result: Calb FLC, IDE act, TPT1 inhibitor, IDE inh)
Cc1ccc(CCNc2ncnc(Cl)c2N)cc1	none (no result: Calb FLC, TPT1 inhibitor, IDE inh)
O=C(CCl)NC(Cc1ccccc1)C(=O)OCC(=O)c1ccc(-c2ccccc2)cc1 (configuration not stated)	none (no result: Calb FLC, TPT1 inhibitor, IDE inh)
CC(C)N(C(=O)COC(=O)c1ccc(Cl)nc1)C(C)C	none
COc1ccnc(Oc2cccc(C(F)(F)F)c2)c1C(=O)N/C=N/OCc1ccccc1F	Calb FLC 108.3
C(=Nc1ccc(Nc2ccccc2)cc1)c1ccc2ccccc2c1	Rin1-Abl PPI inh 14 (no result: Calb FLC)
COc1ccc(CCNC(=O)C2CCN(S(=O)(=O)c3ccc(C)cc3)CC2)cc1	none
COc1ccc(/C=C2\N=C(SC)NC2=O)cc1	Calb FLC 90
CCOc1ccccc1-c1c2cc(O)c(=O)cc-2oc2cc(O)c(O)cc12	Rin1-Abl PPI inh 54 (no result: Calb FLC, TPT1 inhibitor, IDE inh)
CC1(C)CC(=O)C=C(Nc2ccc(O)cc2)C1	none (no result: Calb FLC, IDE act, TPT1 inhibitor, IDE inh)
O=C(Nc1cc(Cl)ccc1-n1cncn1)c1ccc([N+](=O)[O-])s1	none
COc1ccc(S(=O)(=O)N2CCOCC2)cc1NC(=O)CN1C(=O)NC(C)(C2CC2)C1=O (configuration not stated)	none (no result: Calb FLC, TPT1 inhibitor)
CCOc1ccc2nc(NC(=S)N(C)C)sc2c1	Calb FLC 104
COc1ccnc(N2CCN(c3ccccc3)CC2)c1C#N	Calb FLC 79.4
CCOC(=O)Cc1csc(NC(=O)CSc2nnc(-c3ccc(NS(=O)(=O)CC)cc3)o2)n1	Calb FLC 85
O=[N+]([O-])c1ccc(C2CCCC/C2=N/OCc2ccc(F)cc2)c([N+](=O)[O-])c1 (configuration not stated)	Calb FLC 115.2
CCCNC(=O)C1(C)CCN(C(=O)c2c(F)ccc(C)c2F)C1 (configuration not stated)	none (no result: Calb FLC, IDE act, TPT1 inhibitor, IDE inh)

Source: PubChem (several laboratories)
